Consider 87 compounds from PubChem BioAssay AID743261 (The Scripps Research Institute Molecular Screening Center, 2014).

Out of some 3,300 compounds screened, about 35 (1%) were called active. Rule as the data show it: active = inhibition above about 11%; inactive = the rest. Not all results are given here.

As a reminder, the inhibition is the relative decrease from the control value, in per cent.

In this experiment the target is 1-phosphatidylinositol 4,5-bisphosphate phosphodiesterase beta-3 (Homo sapiens) (UniProt Q01970). Briefly: retest of human PLCB3 enzyme blockers – biochemical, fluorescence, purified enzyme, confirmation (AID 743261). The following applies: purified PLC-beta3, fluorogenic substrate fluorescence; at 12.3 µM; stronger effect = higher value.
Chain of 1-phosphatidylinositol 4,5-bisphosphate phosphodiesterase beta-3 (Homo sapiens) (Q01970 whole entry, looked up): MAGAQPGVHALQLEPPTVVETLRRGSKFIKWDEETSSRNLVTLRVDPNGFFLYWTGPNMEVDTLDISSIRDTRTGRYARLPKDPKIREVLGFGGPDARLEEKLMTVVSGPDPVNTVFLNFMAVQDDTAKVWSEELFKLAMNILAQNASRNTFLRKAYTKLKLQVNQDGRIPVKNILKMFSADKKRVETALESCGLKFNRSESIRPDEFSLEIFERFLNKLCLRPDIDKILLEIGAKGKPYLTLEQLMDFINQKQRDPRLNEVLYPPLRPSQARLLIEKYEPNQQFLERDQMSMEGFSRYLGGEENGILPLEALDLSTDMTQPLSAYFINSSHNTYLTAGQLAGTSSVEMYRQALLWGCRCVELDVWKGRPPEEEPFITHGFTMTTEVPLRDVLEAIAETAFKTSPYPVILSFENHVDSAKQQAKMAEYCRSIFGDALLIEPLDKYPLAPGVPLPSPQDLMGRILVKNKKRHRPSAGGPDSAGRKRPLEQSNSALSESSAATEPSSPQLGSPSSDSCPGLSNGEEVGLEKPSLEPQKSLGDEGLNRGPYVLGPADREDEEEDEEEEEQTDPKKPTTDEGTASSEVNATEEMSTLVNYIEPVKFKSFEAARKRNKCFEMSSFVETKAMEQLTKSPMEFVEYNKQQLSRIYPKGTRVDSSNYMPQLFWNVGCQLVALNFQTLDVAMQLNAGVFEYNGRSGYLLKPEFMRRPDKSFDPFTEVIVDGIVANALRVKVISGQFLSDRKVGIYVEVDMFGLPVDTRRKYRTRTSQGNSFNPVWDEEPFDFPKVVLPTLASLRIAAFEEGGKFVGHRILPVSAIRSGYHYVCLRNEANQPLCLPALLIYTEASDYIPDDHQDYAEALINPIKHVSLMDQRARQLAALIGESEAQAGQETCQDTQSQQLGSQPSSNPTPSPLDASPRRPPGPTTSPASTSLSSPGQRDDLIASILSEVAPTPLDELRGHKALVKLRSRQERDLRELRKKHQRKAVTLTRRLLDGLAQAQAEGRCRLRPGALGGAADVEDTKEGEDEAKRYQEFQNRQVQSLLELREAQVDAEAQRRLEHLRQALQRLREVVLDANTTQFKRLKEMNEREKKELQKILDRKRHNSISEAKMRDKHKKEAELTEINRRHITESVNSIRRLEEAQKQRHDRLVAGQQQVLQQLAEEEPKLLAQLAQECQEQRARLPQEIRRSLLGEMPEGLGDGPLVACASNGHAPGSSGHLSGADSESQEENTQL
For `COCCCN(C(=S)Nc1c(C)cc(C)cc1C)C(C)c1ccncc1` (configuration not stated), the inhibition is 3.06% (inactive).

Consider `CCn1c(SCC(C)=O)nc2sc3c(c2c1=O)CCCC3`, for which the inhibition was -2% (inactive).

Turning to `COc1ccc(NC(=O)c2ccc(OC)cc2)cc1`, the inhibition is -4.41% (inactive).

Turning to `O=C(CSc1ncn[nH]1)N/N=C/c1ccc(F)cc1`, the inhibition was 1.52% (inactive).

Take `O=C(NCCCN1CCCCC1)C1CC(=O)N(CCc2ccccc2)C1` (configuration not stated): the inhibition is 1.91% (inactive).

With `Cc1ccc(C(=O)Nc2ccc(C)c(S(=O)(=O)N(C)C)c2)s1`, the inhibition was -7.5% (inactive).

Regarding `CN(CC(=O)NC1CCCCC1)S(=O)(=O)c1ccc(Br)s1`, the inhibition is 3.57% (inactive).

Regarding `COCCNC(=O)C(c1ccc(O)cc1)N(C(=O)CCC(=O)Nc1nccs1)c1ccc(C)cc1` (configuration not stated), the inhibition was -0.24% (inactive).

With `Cc1cccc([C@@H]2[C@@H]3C(=O)N(Cc4ccccc4)C(=O)[C@@H]3[C@]3(Cc4ccc(Cl)cc4)C(=O)N(c4cccc(Cl)c4)C(=O)N23)c1`, the inhibition is 5.38% (inactive).

On to `COc1ccc(C(CNC(=O)c2cc(S(=O)(=O)Nc3cccc(C)c3)ccc2C)N2CCCC2)cc1` (configuration not stated), for which the inhibition was -3.32% (inactive).

Regarding `COc1ccc(C(N)c2csc(NC(=O)Nc3cccc(C(F)(F)F)c3)n2)cc1` (configuration not stated), the inhibition is 3.1% (inactive).

On to `CCOc1ccc(NC(=O)[C@H](C)NC(=O)C2CC(=O)N(c3ccc(OC)cc3)C2)cc1` (some centres not stated), for which the inhibition is -3.05% (inactive).

For the compound `Cc1ccc(-c2cn(S(=O)(=O)c3cccc([N+](=O)[O-])c3)nc2N)cc1`, the inhibition was -2.7% (inactive).

As for `CCOc1ccc(OCC)c(NC(=O)CSc2nnc(Cn3cnc4ccccc43)n2C)c1`, the inhibition was 2.61% (inactive).

With `O=C(O)c1ccc(Cn2c(=S)[nH]c3cc(Cl)ccc3c2=O)cc1`, the inhibition was -7.23% (inactive).

Take `O=C(C[C@H]1C(=O)N(c2ccc(F)c(F)c2)C[C@@H]1Cc1ccccc1)Nc1ccccc1`: the inhibition was 9.92% (inactive).

As to `O=S1(=O)c2ccc(Br)cc2OC[C@H](Cc2ccccc2)N1Cc1cn(Cc2ccccc2)nn1`, the inhibition is 6.58% (inactive).

On to `O=S(=O)(c1ccc(F)cc1)N1CCN(C(=S)NC2CCCC2)CC1`, for which the inhibition was -3.43% (inactive).

Take `COc1ccc(S(=O)(=O)N2CCC(C(=O)OCC(=O)c3ccccc3)CC2)cc1[N+](=O)[O-]`: the inhibition was 0.58% (inactive).

As to `CCCCn1c(SCC(=O)N2CCCC2=O)nc2cc(S(N)(=O)=O)ccc21`, the inhibition is 0.23% (inactive).

With `COc1ccc(-c2ccc(CN3C(CC(C)C)C(=O)N(Cc4cn(CC5CCCCC5)nn4)CCS3(=O)=O)cc2)cc1` (configuration not stated), the inhibition is -1.28% (inactive).

Regarding `CC1(C)CC(=O)C=C(NCCN2CCNCC2)C1`, the inhibition was -4.21% (inactive).

As for `Cc1nc2ccccc2nc1CC(O)(c1ccccc1)c1ccccc1`, the inhibition was 1.99% (inactive).

As to `O=c1c([N+](=O)[O-])cc(C(F)(F)F)cn1Cc1cccc(Cl)c1`, the inhibition is 4.27% (inactive).

In the case of `N#Cc1c(NC(=O)C2CCCO2)sc2c1CCCCC2` (configuration not stated), the inhibition is -7.76% (inactive).

On to `CS(=O)(=O)N(Cc1ccc(Cl)cc1)c1ccc(C(=O)NCCSCc2ccco2)cc1`, for which the inhibition was 1.86% (inactive).

In the case of `CCC1S/C(=N/N=C/c2ccco2)NC1=O` (configuration not stated), the inhibition was 3.39% (inactive).

For the compound `CN(C(=O)c1ccc(NC(=O)Cc2cccc(NC(=O)C3CCN(C(=O)c4ccccc4)CC3)c2)cc1)C1CC1`, the inhibition is -1% (inactive).

On to `C=CCSC(CC)(CC)C(N)=O`, for which the inhibition was 3.18% (inactive).

Take `C=CCn1c(SCn2nnc3ccccc3c2=O)nnc1-c1ccc(Cl)cc1`: the inhibition is -0.45% (inactive).

As for `O=C(/C=C/c1c(F)cccc1Cl)Nc1nn[nH]n1`, the inhibition was -1.92% (inactive).

For the compound `COc1ccc([N+](=O)[O-])cc1N(CC(O)Cn1nnc2ccccc21)S(=O)(=O)c1ccc(C)cc1` (configuration not stated), the inhibition is 3.85% (inactive).

For the compound `CN(C)/C=C(/C(=O)c1ccc(Cl)cc1)S(=O)(=O)c1ccccc1`, the inhibition was -1.45% (inactive).

As to `CC(=O)C12CC(C)=C(C)CC1CC1C3CCC4=CC(=O)CCC4(C)C3CCC12C` (configuration not stated), the inhibition was -2.56% (inactive).

Turning to `S=c1[nH]nc(-c2cccnc2)n1/N=C/C(Cl)=C\c1ccccc1`, the inhibition is -5.69% (inactive).

In the case of `Cc1ccccc1C(=O)Nc1ccccc1Sc1ccccc1`, the inhibition was -4.34% (inactive).

In the case of `Cc1nc(-c2ccc(F)cc2)c(CC(=O)N2CCN(S(=O)(=O)c3ccc(F)cc3)CC2)s1`, the inhibition is -1.44% (inactive).

In the case of `O=c1c2ccccc2c(-c2ccccc2)nn1Cc1ccccc1`, the inhibition was -6.9% (inactive).

Regarding `Cc1ccc(C(=O)N2CCN(C(=O)N3CCOCC3)CC2)cc1`, the inhibition was -1.36% (inactive).

As for `CCOc1ccccc1C1CC(c2cccc(NS(C)(=O)=O)c2)=NN1C(=O)c1ccccc1` (configuration not stated), the inhibition was -3.53% (inactive).

For the compound `O=C(NC12CC3CC(CC(C3)C1)C2)N1CCCC(CO)C1` (configuration not stated), the inhibition is -3.42% (inactive).

Consider `CC(C)Cn1cnc2c1c(=O)n(CC(O)c1ccccc1)c(=O)n2CC(C)C` (configuration not stated), for which the inhibition was -3.57% (inactive).

On to `O=C1NC2(CCCCC2)N=C1c1ccccc1`, for which the inhibition was -4.41% (inactive).

As for `C=CCOc1ccc(Cl)cc1CNCCCN1CCOCC1`, the inhibition is 1.5% (inactive).

Turning to `CCOC(=O)[C@]12CCCC=C1N(CCCOC)C(=O)[C@@H]2CC(=O)N1CCOCC1`, the inhibition is -1.19% (inactive).

`C[C@]12c3[nH]c4ccc(Cl)cc4c3CCN1C(=O)[C@@H](CC(=O)NCCCn1ccnc1)C[C@@H]2C(=O)N1CCOCC1`: the inhibition is -2.45% (inactive).

As to `Cc1ccc(Cn2ccc(NC(=O)C3C4CCC(C4)C3C(=O)O)n2)cc1` (configuration not stated), the inhibition was -9.86% (inactive).

Turning to `COC(=O)N(C)C[C@@H]1OCc2cnnn2CCCC(=O)N([C@@H](C)CO)C[C@@H]1C`, the inhibition is -4.12% (inactive).

`O=C(C(c1ccccc1)c1ccccc1)N1CCN(CC(O)COc2ccccc2)CC1` (configuration not stated): the inhibition was 3.79% (inactive).

For `Cc1c(C#N)c2ncn(CC#N)c(=O)c2n1-c1ccccc1`, the inhibition is -2.4% (inactive).

Regarding `COc1ccc(CCNC(=O)COC(=O)Cc2ccccc2F)cc1`, the inhibition was -2.27% (inactive).

Consider `Cc1cccc(NC(=O)c2ccc3c(=O)n(CC4CCCO4)c(=S)[nH]c3c2)c1` (configuration not stated), for which the inhibition was 1.92% (inactive).

With `O=C(CSc1nnc(-c2ccncc2)n1C1CCCCC1)Nc1ccccc1`, the inhibition is -1.28% (inactive).

Turning to `CNC(=O)n1ccc(C(=O)N2CCCCC2)n1`, the inhibition is -1.25% (inactive).

`O=C(Nc1ccc(Br)cc1)C1CCC(=O)N1Cc1ccccc1Cl` (configuration not stated): the inhibition was -0.11% (inactive).

Take `NC1=CC(=O)C(=O)c2cccnc21`: the inhibition is -2.06% (inactive).

Turning to `CCCCNc1ccc(C(=O)Nc2cccc(C)n2)cc1[N+](=O)[O-]`, the inhibition is -2.68% (inactive).

Take `Cc1ccc(S(=O)(=O)Cn2nnnc2CN2CCN(Cc3ccc4c(c3)OCO4)CC2)cc1`: the inhibition was 2.26% (inactive).

With `O=C(Nc1cccc([N+](=O)[O-])c1)Nn1cnnc1`, the inhibition was 0.35% (inactive).

In the case of `COc1ccccc1C(=O)Nc1cccc(C(=O)N2CCOCC2)c1`, the inhibition was -1.43% (inactive).

`CCc1ccc(-c2nc(SCC(=O)NC3CCCC3)n[nH]2)cc1`: the inhibition was -2.19% (inactive).

As to `CC1CCN(S(=O)(=O)c2ccc(S(=O)(=O)NCc3ccco3)cc2)CC1`, the inhibition is -1.58% (inactive).

`Cc1cc(NC(=O)CN2C(=O)NC(CC(C)C)C2=O)no1` (configuration not stated): the inhibition was 0.1% (inactive).

As to `O=C(CCNS(=O)(=O)c1ccc(Br)cc1)NCC1CCCO1` (configuration not stated), the inhibition is 1.04% (inactive).

For the compound `OC(CNCC1CCCO1)Cn1c2ccc(Br)cc2c2cc(Br)ccc21` (configuration not stated), the inhibition is -1.89% (inactive).

On to `CC(C)C(NC(=O)C1CCC(C(C)(C)C)CC1)C(=O)NCCCN1CCCCC1` (configuration not stated), for which the inhibition was 0.28% (inactive).

Turning to `CN(CC(=O)Nc1ccccc1Cl)C(=O)COc1cccc2c1OC(C)(C)C2`, the inhibition is 0.64% (inactive).

Regarding `Cc1cccc(C(=O)NCCCN2CCCC2=O)c1`, the inhibition is 2.72% (inactive).

For the compound `O=C(NCc1ccc(F)cc1F)[C@@H]1CCCN1C(=O)[C@@H]1CCCN1C(=O)c1cccc(Cl)c1`, the inhibition was -0.65% (inactive).

On to `CCn1c(/C=C/Nc2ccccc2)[n+](CC)c2ccc(C(=O)OCC(F)(F)F)cc21`, for which the inhibition is -12.7% (inactive).

For the compound `C/C(CC(C)C)=N\Oc1nc(C)cc(C)n1`, the inhibition is -3.23% (inactive).

In the case of `C=CCOc1ccccc1/C=N/NC(=O)Cc1ccccc1`, the inhibition was -2.73% (inactive).

As to `C=CCN(c1ccc(Cl)cc1)S(=O)(=O)c1cccc(C(=O)OCC(=O)N(C)C)c1`, the inhibition was -16% (inactive).

Consider `O=c1ccc2c(-c3ccccc3S(=O)(=O)O)c3ccc(O)c(O)c3oc-2c1O`, for which the inhibition is 21% (active).

Turning to `Cc1ccc(/C=N/NC(=O)CSc2nc3ccccc3o2)cc1`, the inhibition is -1.23% (inactive).

As to `FC(F)(F)c1cnc(Oc2ccccc2-c2nnc(-c3ccc(Cl)cc3)o2)c(Cl)c1`, the inhibition was -7.7% (inactive).

Consider `O=C(CSc1ccccc1)Nc1cccc(S(=O)(=O)N2CCOCC2)c1`, for which the inhibition is 4.18% (inactive).

In the case of `CCOC(=O)N1CCC(c2cc(=O)n(-c3ccccc3)[nH]2)CC1`, the inhibition was 2.09% (inactive).

For `O=C1c2ccccc2S(=O)(=O)N1CC(O)Cn1c2ccccc2c2ccccc21` (configuration not stated), the inhibition was -0.97% (inactive).

As for `CC1(C(=O)NCc2ccccc2)CSCC(=O)N1CCCN1CCOCC1` (configuration not stated), the inhibition was -2.02% (inactive).

As for `CCc1c(Nc2ccccc2C)nc(N)[nH]c1=O`, the inhibition was 1.95% (inactive).

In the case of `CCCCc1nc2ccccc2c(NC(=O)CN2CCN(C)CC2)c1CCC`, the inhibition was -2.31% (inactive).

Consider `O=C(c1ccc2c(c1)OCO2)N1CCNc2ccccc2C1`, for which the inhibition is -2.69% (inactive).

`O=C1CS(=O)CN1c1ccc(Oc2ccccc2)cc1` (configuration not stated): the inhibition is 0.56% (inactive).

Turning to `Clc1ccc(C2[C@H]3CN(CC4CCCCC4)[C@H](c4ccccc4)C34CC2(c2cccnc2)C4)cn1` (some centres not stated), the inhibition was -4.05% (inactive).

Turning to `CN(C(=O)c1cccc(NC(=O)Cc2cccc([N+](=O)[O-])c2)c1)C1CCCCC1`, the inhibition was 2.33% (inactive).

Turning to `CC(=O)C1=C(O)C(=O)N(c2cccnc2)C1c1ccc([N+](=O)[O-])cc1` (configuration not stated), the inhibition is -1.47% (inactive).
